Some test systems named below: NCI-H23 lung; NCI-H226 lung; NCI-H322M lung; HOP-62 NSCLC; NCI-H460 lung; HOP-92 NSCLC; NCI-H522 lung; A549/ATCC NSCLC; 786-0 renal; COLO 205 colon.
What all share (experiment): NCI-60 one-dose screen, 48 h (100 = growth as untreated, 0 = no growth, -100 = all killed)
Common to all, as to details: 10 µM unless noted

Compounds without any hit were thinned out: in the full panel of roughly 83,000, 20% have a hit.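 Testing used 96-well plates and a 48-hour single-concentration exposure. Example: -40 means 40% of the starting cells died.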 Unmarked numbers belong to inactive results. Active and inactive are the calls of the source. The calls were made as follows: active = growth percent below 10; inactive = the rest.

As for `COc1ccc([As]=[As]c2ccc(OC)c(NCS(=O)(=O)O)c2)cc1NCS(=O)(=O)O` (stereo not given), the growth with NCI-H23 lung is 23.3%; in the test with NCI-H226 lung it was 61.9%; with NCI-H322M lung it was 95.6%; in the test with HOP-62 NSCLC it was 39.7%; in the test on NCI-H460 lung, 88.2%; in the test on HOP-92 NSCLC, -21.9% (active). Moreover, the growth in the test on NCI-H522 lung is -32.9% (active); with A549/ATCC NSCLC it was 69.4%; in the test on 786-0 renal, -46.4% (active); with COLO 205 colon, 2.8% (active).

Turning to `c1cnc2[nH]cc(-c3csc(-c4cn(CCCCN5CCCCC5)c5ccccc45)n3)c2c1`, the growth was 95.2% in the test on NCI-H23 lung; 95.3% with NCI-H226 lung; 87.4% with NCI-H322M lung; 82.4% in the test with HOP-62 NSCLC; 76.3% with NCI-H460 lung; 48.3% in the test with HOP-92 NSCLC. For the same molecule, the growth with NCI-H522 lung was 98.5%; in the test with A549/ATCC NSCLC it was 83.6%; in the test with 786-0 renal it was 80.7%; in the test with COLO 205 colon it was 6.47% (active).

For `COc1ccc(C(O)(C(=O)O)c2ccc(OC)cc2)cc1`, the growth with NCI-H23 lung was 89.8%; in the test on NCI-H226 lung it was 116%; in the test on NCI-H322M lung, 102%; in the test on HOP-62 NSCLC, 91%; with NCI-H460 lung it was 97.2%; with HOP-92 NSCLC it was 95.1%. For the same molecule, the growth in the test on NCI-H522 lung is 62%; with A549/ATCC NSCLC, 71.6%; in the test on 786-0 renal, 94.8%; with COLO 205 colon, 102%.

For `COc1cc(C=Nc2cccc(Br)c2)ccc1N(CCCl)CCCl`, the growth in the test with NCI-H23 lung is 72.7%; in the test with NCI-H226 lung, 75.2%; in the test on NCI-H322M lung, 132%; in the test with HOP-62 NSCLC it was 89%; with NCI-H460 lung it was 21.9%; with HOP-92 NSCLC, 74.8%. Further, the growth was -81.5% (active) with NCI-H522 lung, 64.9% in the test with A549/ATCC NSCLC, 94.4% in the test on 786-0 renal and 78.5% in the test on COLO 205 colon.

For `COc1ccc(-n2c(C)nc3cc(OC)c(OC)cc3c2=O)cc1OC`, the growth was 101% in the test on NCI-H23 lung; 99.1% in the test on NCI-H226 lung; 97% in the test on NCI-H322M lung; 102% with HOP-62 NSCLC; 106% with NCI-H460 lung; 103% in the test with HOP-92 NSCLC. The growth in the test with NCI-H522 lung was 101%; with A549/ATCC NSCLC, 98%; in the test with 786-0 renal it was 102%; with COLO 205 colon, 99.5%.

For the molecule `CC1[C@H](C)OC(=O)CC(O)CC(O)CC(O)CCC(O)C(O)C[C@]2(O)CC(O)C(C(=O)O)C(CC(OC3O[C@H](C)[C@@H](O)[C@H](N)[C@@H]3O)/C=C/C=C/C=C/C=C/CC/C=C/C=C/[C@H](C)[C@H]1O)O2` (stereo not given in full), the growth with NCI-H23 lung was 90.8%; in the test on NCI-H226 lung, 99.1%; with NCI-H322M lung, 105%; in the test with HOP-62 NSCLC, 105%; with NCI-H460 lung, 103%; with HOP-92 NSCLC, 101%. The growth in the test with NCI-H522 lung is 114%; in the test with A549/ATCC NSCLC it was 97.8%; in the test on 786-0 renal, 105%; in the test with COLO 205 colon it was 93.7%.

`CCOC(=O)N1CC1`: the growth in the test with NCI-H23 lung is 107%; in the test on NCI-H226 lung it was 104%; in the test with NCI-H322M lung, 105%; in the test with HOP-62 NSCLC, 99.8%; in the test on NCI-H460 lung it was 107%; in the test on HOP-92 NSCLC, 53%. Further, the growth is 92.4% with NCI-H522 lung, 99.9% in the test on A549/ATCC NSCLC, 102% in the test with 786-0 renal and 91.3% in the test on COLO 205 colon.

For `COC(=O)[C@@H](C)C[C@H](Cc1ccc(F)cc1)NC(=O)c1csc([C@@H](C[C@H](C(C)C)N(C)C(=O)[C@@H](NC(=O)[C@H]2CCCCN2C)C2CC2)OC(C)=O)n1`, the growth in the test on NCI-H23 lung was 36%; in the test with NCI-H226 lung, 43.2%; in the test with NCI-H322M lung, 39.7%; with HOP-62 NSCLC, 12.2%; in the test on NCI-H460 lung, 7% (active); in the test with HOP-92 NSCLC, 46.6%. For the same molecule, the growth in the test with NCI-H522 lung was -15.2% (active); in the test with A549/ATCC NSCLC, 20.1%; in the test on 786-0 renal, 13.5%; in the test on COLO 205 colon, -73.1% (active).

With `COc1ccc(/C=C\c2cc(OC)c(OC)c(OC)c2)cc1OCC(=O)Nc1nc2ccc(C(F)(F)F)cc2s1`, the growth is 40.1% in the test on NCI-H23 lung; 45.8% with NCI-H226 lung; 64.7% with NCI-H322M lung; 45.4% in the test with HOP-62 NSCLC; 7.6% (active) with NCI-H460 lung; 46.6% in the test on HOP-92 NSCLC. In addition, the growth with NCI-H522 lung was -39.2% (active); in the test with A549/ATCC NSCLC it was 27.1%; with 786-0 renal it was 83.2%; in the test with COLO 205 colon, 95.3%.

For `CCCCCN(CCCCC)CC(O)c1cc(Cl)ccc1OC` (stereo not given), the growth with NCI-H23 lung is 37.6%; with NCI-H226 lung, 65.2%; in the test with NCI-H322M lung, 62.2%; with HOP-62 NSCLC, 4.36% (active); with NCI-H460 lung it was 15.4%; in the test with HOP-92 NSCLC, -6.26% (active). Further, the growth is 21.4% in the test on NCI-H522 lung, 42.2% in the test on A549/ATCC NSCLC, 24.7% in the test on 786-0 renal and 13.3% with COLO 205 colon.

With `COC(=O)[C@@H](C[C@H](Cc1ccccc1)NC(=O)c1csc([C@@H](C[C@H](C(C)C)N(C)C(=O)[C@@H](NC(=O)[C@H]2CCCCN2C)C(C)C)OC(C)=O)n1)NC(=O)OCc1ccccc1`, the growth was 35.1% [9.5 µM] with NCI-H23 lung; -36.8% [9.5 µM] (active) in the test with NCI-H226 lung; 43.1% [9.5 µM] in the test on NCI-H322M lung; 12.1% [9.5 µM] in the test on HOP-62 NSCLC; 5.31% [9.5 µM] (active) in the test on NCI-H460 lung; 25.7% [9.5 µM] with HOP-92 NSCLC. Moreover, the growth in the test on NCI-H522 lung is -45.5% [9.5 µM] (active); in the test on A549/ATCC NSCLC it was 14.1% [9.5 µM]; in the test on 786-0 renal it was 15.8% [9.5 µM]; in the test with COLO 205 colon, -65.4% [9.5 µM] (active).

For the molecule `COc1cc(/C=C\c2cc(OC)c(OC)c(OC)c2)cc(N/C=C\C(=O)c2cc(OC)c(OC)c(OC)c2)c1OC`, the growth was 29.6% in the test with NCI-H23 lung; 47.2% in the test on NCI-H226 lung; 36.8% in the test with NCI-H322M lung; 13.3% in the test on HOP-62 NSCLC; 17.3% with NCI-H460 lung; -9.27% (active) in the test with HOP-92 NSCLC. Also, the growth was 6.46% (active) in the test on NCI-H522 lung, 40% in the test on A549/ATCC NSCLC, 44% with 786-0 renal and 3.1% (active) in the test with COLO 205 colon.
